Bioassay records from PubChem.
Bst PK mod – Pyruvate Kinase. purified pyruvate kinase, luminescence ATP production; ribose 5-phosphate activator present at AC10. Potency, µM. actives 1.2% (n = 51,000); in the data active = potency below about 11 µM; inconclusive = mostly about 12 µM to 25 µM;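 the screen sought inhibitors and activators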;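 note: scaled between full activation by ribose 5 phosphate and full inhibition by luteolin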
Tau filament bind – qHTS Assay for Tau Filament Binding; Microtubule-associated protein tau (Homo sapiens), P10636; recombinant tau filaments, thioflavin S fluorescence, 15 h; filaments grown with octadecylsulfate alongside compound; Potency, µM (highest dose often 57.1 µM), for inactives: top-dose activity change, negative = inhibition; actives 2% (n = 71,000); AID 596, 2007;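 note: % is set by controls: 0 for no effect and ±100 for the full control effect; actives lower thioflavin S fluorescence by blocking filaments or displacing dye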
Target sequence (P10636 whole entry, looked up): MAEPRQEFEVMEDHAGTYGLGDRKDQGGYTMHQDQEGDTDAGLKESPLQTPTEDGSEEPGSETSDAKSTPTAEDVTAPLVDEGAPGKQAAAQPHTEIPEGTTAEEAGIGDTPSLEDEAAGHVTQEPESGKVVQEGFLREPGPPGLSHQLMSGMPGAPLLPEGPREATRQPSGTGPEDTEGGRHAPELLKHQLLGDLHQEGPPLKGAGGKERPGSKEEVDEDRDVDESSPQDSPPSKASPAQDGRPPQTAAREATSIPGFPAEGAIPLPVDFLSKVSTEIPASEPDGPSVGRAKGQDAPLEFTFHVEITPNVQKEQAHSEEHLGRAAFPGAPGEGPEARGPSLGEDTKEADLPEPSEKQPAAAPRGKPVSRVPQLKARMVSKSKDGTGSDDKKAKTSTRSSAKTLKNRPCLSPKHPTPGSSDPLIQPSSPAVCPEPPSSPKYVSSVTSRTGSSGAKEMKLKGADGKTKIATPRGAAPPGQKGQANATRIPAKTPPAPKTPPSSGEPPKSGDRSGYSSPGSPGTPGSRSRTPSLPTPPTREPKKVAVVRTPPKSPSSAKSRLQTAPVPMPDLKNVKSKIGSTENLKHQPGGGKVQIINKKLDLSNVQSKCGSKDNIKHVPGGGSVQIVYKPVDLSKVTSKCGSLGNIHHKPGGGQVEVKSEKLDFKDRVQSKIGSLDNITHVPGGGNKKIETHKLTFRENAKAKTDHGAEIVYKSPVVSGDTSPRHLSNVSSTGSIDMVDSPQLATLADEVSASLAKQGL
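His-tagged recombinant human tau (exons 2, 3, 10; 1 uM final) fibrillized with 30 uM sodium octadecylsulfate, 15 h at 37 C, in pH 7.4 HEPES buffer with 10 uM thioflavine S and 5 mM DTT. Reduced ThS fluorescence (450/510 nm) marks activity.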
Hsp90 Hop PPI – qHTS Assay for Disrupters of an Hsp90 Co-Chaperone Interaction; actives 0.44% (n = 71,000); Hsp90 C-terminal peptide / TPR2A (Hop) interaction, human; AlphaScreen TPR2A-His6 binding biotin-Hsp90 C-terminal peptide; Potency, µM (highest dose often 57 µM), for inactives: top-dose activity change, negative = inhibition; active = well fitted curve in either direction with a large enough effect; inconclusive = small, poorly fitted or top-dose-only effect, or another doubt; note: % is set by controls: 0 for no effect and ±100 for the full control effect
GBA mod – Glucocerebrosidase; Lysosomal acid glucosylceramidase (Homo sapiens), P04062; purified enzyme, resorufin glucoside fluorescence (screen aimed at inhibitors), 20 min; Potency, µM; actives 1.1% (n = 48,000); AID 360, 2006; in the data active = potency below about 15 µM; inconclusive = mostly about 16 µM to 33 µM;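 note: the screen sought inhibitors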
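Wild-type enzyme at 0.2 nM final in 50mM citric acid/KH2PO4, 10mM sodium taurocholate, 0.01% tween-20, pH 5.9, with resorufin beta-D-glucopyranoside at 30 uM final. Compounds titrated, 20 min at RT, red fluorescence read; AC50 from titration.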
15-hLO inh – qHTS Assay for Inhibitors of 15-hLO (15-human lipoxygenase). Polyunsaturated fatty acid lipoxygenase ALOX15 (Homo sapiens), P16050. purified 15hLO-1, xylenol orange hydroperoxide absorbance. Potency, µM (series often up to 57.1 µM), for the others: top-dose activity change, negative = inhibition, usual class: inhibitors. actives 1.4% (n = 74,000). AID 887, 2007; note: % is set by controls: 0 for no effect and ±100 for the full control effect; nearly all actives have a fitted effect of over 55% in size
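Purified human 15hLO-1 (40 nM) in 25 mM Hepes pH 7.5, 0.01% Triton X-100, preincubated 15 min RT with compound, then 50 uM arachidonic acid for 6 min. Hydroperoxide read by ferrous/xylenol orange, 30 min; 573/405 nm absorbance ratio gave progress.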
USP2a inh – qHTS Assay for Inhibitors of Ubiquitin-specific Protease USP2a; Ubiquitin carboxyl-terminal hydrolase 2 (Homo sapiens), O75604; USP2a enzymatic assay, qHTS inhibition; Potency, µM (highest dose often 38.3 µM), inactives show at the highest dose activity change, negative = inhibition, most hits filed as inhibitors; actives 0.1% (n = 60,000); note: nearly all actives have a fitted effect of over 60% in size
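Inhibition is measured in a cell-free coupled assay with 20 nM USP2 core, 20 nM Ub-PLA2 and 20 uM NBD C6-HPC, 2.5 h incubation. Activity normalized to NEM control.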
The depositor's hits bear a star; i = inactive; ? = inconclusive; / = not tested or not shown; ! = repeats disagree; [ ] = another dose, or the depositor's remark. Compounds with a hit are over-represented: about 4.6% of the library has one in this group of screens. Unless noted, calls come from the whole dose curve; as a rule, active = well fitted curve in the direction sought with a large enough effect; inconclusive = small, poorly fitted or top-dose-only effect, or another doubt; inactive = no such curve, though single readings can be large; an effect the other way counts as inactive or inconclusive. Potency is the fitted concentration of half-maximal effect.

SMILES | Bst PK mod | Tau filament bind | Hsp90 Hop PPI | GBA mod | 15-hLO inh | USP2a inh
COc1cc(OC)cc(C(=O)NCCN2CCOCC2)c1 | >57 | -5% | -4% | ? | 10µM* | /
COc1ccc(-c2ccc(-c3noc(-c4ccccc4C)n3)c(OC)n2)cc1 | / | 46% | 2% | 11* | 2% | 15%
CCSc1nnc(NC(=O)C2(C)Cc3ccccc3C(=O)O2)s1 (stereo unspecified) | >57 | 3% | -4% | >77 | 16% | 9%
N#Cc1ccc(NC(=O)Nc2ccc(Cl)cc2)cc1 | / | 417% | 5% | / | -17% | -15%
CC(=O)c1cccc(NC(=O)CN2C(=O)C3C4C=CC(C4)C3C2=O)c1 (stereo unspecified) | / | -6% | 2% | / | 5% | -8%
CCCCOn1c(C)c(C(=O)OCC)c2c3no[n+]([O-])c3ccc21 | >57 | 8% | 3% | ? | -5% | 3%
CCN(CC)CCCOc1nc(C)nc2c1oc1ccccc12 | >57 | 7% | -1% | >77 | 3% | 4%
O=C(O)c1cc2c(cc1S(=O)(=O)O)[C@H]1[C@@H]([C@H]3[C@H]2[C@@]2(Cl)C(Cl)=C(Cl)[C@]3(Cl)C2(Cl)Cl)[C@]2(Cl)C(Cl)=C(Cl)[C@@]1(Cl)C2(Cl)Cl | / | 36%[11.4 µM] | -3%[11 µM] | / | 5µM* | /
COc1cccc(-c2cncnc2NCc2cccc(C)c2)c1 | / | 9% | 0% | / | -8% | -1%
CCOc1ccc2nc(NS(C)(=O)=O)sc2c1 | / | 16µM* | -1% | >77 | -12% | 28%
CC(=O)Nc1ccc(S(=O)(=O)N2CCC(c3nc4ccc(C)cc4[nH]3)CC2)cc1 | >57 | 2% | 0% | ? | 2% | 20%
CC(O)CN1C(=O)C(CC(=O)Nc2ccc(Cl)cc2)SC1=Nc1ccccc1 (stereo unspecified) | >57 | 9% | 1% | ? | ? | 40%
CS(=O)(=O)Nc1cccc(-c2nc(-n3ccnc3)c3ccccc3n2)c1 | / | 4% | -1% | / | 0% | 15%
COC(=O)N1[C@H](C)C=C[C@]1(Cc1ccccc1)C(=O)NCc1ccccn1 | / | 2% | -3% | / | ? | /
CCCSc1nnc2n(C)c(=O)c3c4c(sc3n12)CCC4 | 4.7* | / | / | / | / | /
N#Cc1cnc(Nc2nc3ccccc3o2)nc1-c1ccccc1 | >57 | 132% | -4% | >77 | 30% | 21%
Nc1ccc(N)c(Cl)c1 | / | 32µM* | -22% | / | ? | /
COc1ccc(-c2cc(C(F)(F)F)nc(N3CCCCCC3)n2)cc1 | >57 | 3% | 25µM* | >77 | -25% | -9%
CCOC(=O)Nc1ccc2c(c1)N(C(=O)OC)c1ccccc1CC2 | >57 | -15% | ? | >77 | 6% | 26%
CCOC(=O)c1c(N)sc(C(=O)Nc2ccc3c(c2)OCO3)c1C | 1* | -18% | -6% | >77 | 0% | 15%
Cc1noc(C)c1COC(=O)CCOc1ccccc1 | >57 | 19% | 7% | >77 | 11% | 6%
C/C(=N\O)c1c(C)c2ccccc2n1C | >11 | / | / | / | / | /
O=c1nc2n(c3ccccc13)Cc1ccccc1-2 | >11 | -11% | 0% | >77 | 3% | -4%
COC(=O)c1cc(CSc2nnc(-c3ccccc3)c(-c3ccccc3)n2)oc1C | >57 | 16µM* | -2% | >77 | 9% | 37%
Fc1ccccc1N1CCN(c2nc3ccccc3n3nnnc23)CC1 | / | 136% | ? | 13* | 1% | 35%
CC(=O)c1ccc([N+](=O)[O-])cc1 | / | 4% | -4% | / | 1% | /
CCN1CCN(c2nc3ccccc3nc2C(C#N)C(=O)OCc2ccccc2)CC1 (stereo unspecified) | >57 | 1.3µM* | -21% | / | -10% | 41%
O=C(COc1ccccc1Cl)Nc1ccc(Cl)cn1 | / | 3% | ? | / | -18% | -14%
